Reference: PubChem BioAssay AID1030 (National Center for Advancing Translational Sciences (NCATS), 2008)
Hit rate of the full screen: of about 220,000 compounds, about 16,000 (7.3%) were called active. Another 25% or so got no clear call; they are omitted. The call rests on the fitted dose curve; in most records, active means well fitted inhibition curve with a large enough effect (not every such curve was filed as active); inconclusive means small, poorly fitted or top-dose-only effect, or another doubt; inactive means no such curve, though single readings can be large or run the other way. The sample as a whole holds a higher share of actives than the screen did.

The compounds below were run against Aldehyde dehydrogenase 1A1 (Homo sapiens) (UniProt P00352) (assay: qHTS Assay for Inhibitors of Aldehyde Dehydrogenase 1 (ALDH1A1)). Conditions: Purified ALDH1A1, NADH fluorescence, propionaldehyde substrate; series mostly up to 75.3 µM; activity, negative = inhibition: at the top concentration.
Potency means the concentration at half of the fitted maximal effect.
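Wherever activity, negative = inhibition is given: plate controls were no enzyme wells and a reference inhibitor.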

Aldehyde dehydrogenase 1A1 (Homo sapiens), sequence (P00352 whole entry, looked up): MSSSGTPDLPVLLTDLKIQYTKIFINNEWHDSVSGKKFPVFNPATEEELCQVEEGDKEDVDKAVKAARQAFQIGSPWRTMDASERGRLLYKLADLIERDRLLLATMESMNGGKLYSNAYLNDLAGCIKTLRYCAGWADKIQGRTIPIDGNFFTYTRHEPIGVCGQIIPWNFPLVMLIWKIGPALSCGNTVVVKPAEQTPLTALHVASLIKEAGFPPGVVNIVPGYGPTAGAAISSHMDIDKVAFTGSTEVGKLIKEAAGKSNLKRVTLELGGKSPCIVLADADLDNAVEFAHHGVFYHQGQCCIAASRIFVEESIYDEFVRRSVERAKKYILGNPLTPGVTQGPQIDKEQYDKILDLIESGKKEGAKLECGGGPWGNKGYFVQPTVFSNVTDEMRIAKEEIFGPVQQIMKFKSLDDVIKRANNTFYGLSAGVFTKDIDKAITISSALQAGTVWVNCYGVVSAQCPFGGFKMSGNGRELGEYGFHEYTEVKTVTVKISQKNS

Compound	activity, negative = inhibition	Potency
CCCNC(=S)N1CCCC(c2nc3ccccc3[nH]2)C1 (centres undefined)	9.56% (inactive)	–
COc1ccc(C(=O)CN2C(=O)NC(C)(c3ccc(C)cc3)C2=O)cc1OC (centres undefined)	8.24% (inactive)	–
CSc1ccccc1C(=O)NCc1ccccc1	-0.536% (inactive)	–
O=C1CCC(CCC(=O)N2CCCC(C(=O)c3ccc(Cl)cc3)C2)=NN1 (centres undefined)	17.7% (inactive)	–
COC(=O)c1ccc(/C=N/OCC(=O)Nc2cc(F)ccc2F)cc1	-9.21% (inactive)	–
Nc1c(NCCc2ccccc2)c2ccccc2oc1=O	-7.28% (inactive)	–
O=C(CSc1nc(-c2ccco2)cc(C(F)(F)F)n1)NCc1cccs1	-0.0855% (inactive)	–
Cc1c(NC(=O)CSc2nnnn2-c2ccc(C(=O)O)cc2)c(=O)n(-c2ccccc2)n1C	-1.93% (inactive)	–
COc1ccccc1N1CCN(CCCCOc2ccc(F)cc2)CC1	–	25.1 µM (active)
CC(C)Oc1ccc(CC(=O)NNC(=S)Nc2ccc(Br)cc2)cc1	–	10 µM (active)
COc1ccc(C(C[N+](=O)[O-])n2nc(C)cc2C)cc1 (centres undefined)	–	10 µM (active)
Cc1cc(Cl)ccc1C(=O)C1CCCN(C(=O)CCN2CCCO2)C1 (centres undefined)	-15.5% (inactive)	–
NNC(=O)COc1ccc(C2SCCS2)cc1	–	3.98 µM (active)
COc1cccc(-n2c(SCC(=O)NC3CCCCC3)nc3n[nH]c(C)c3c2=N)c1	–	20 µM (active)
Nc1ccc(C(=O)OCC(=O)NC2CCS(=O)(=O)C2)cc1[N+](=O)[O-] (centres undefined)	-0.662% (inactive)	–
COc1ccc(N2C(=O)C(CC(=O)Nc3ccc(F)cc3)N(CCc3cccs3)C2=O)cc1 (centres undefined)	-2.98% (inactive)	–
COc1ccc(OC)c(S(=O)(=O)NCCC(C)C)c1	–	14.1 µM (active)
COc1cccc(CC2(CO)CCN(Cc3cnc(-c4cccc(C)c4)nc3)CC2)c1	-0.151% (inactive)	–
Clc1ccc(C2=CSC3=Nc4cccc5cccc(c45)N23)cc1	–	7.94 µM (active)
Clc1cc(-c2ccc(/C=N/n3cnnc3)o2)ccc1Br	9.2% (inactive)	–
Cn1cc(CN2CCCC(CO)C2)c(-c2ccc(Oc3ccccc3)cc2)n1 (centres undefined)	-3.15% (inactive)	–
Cc1cccc(NC(=O)CSc2nc3[nH]ncc3c(=O)[nH]2)c1	6.36% (inactive)	–
CCNC(=O)CC1C(=O)N(c2ccc(F)cc2)C(=O)N1Cc1cccs1 (centres undefined)	-3.81% (inactive)	–

Compound	activity, negative = inhibition	Potency
CCCCOC(=O)Cn1c(=O)n(CC(=O)OCCCC)c2cc(C)ccc21	-4.24% (inactive)	–
Cc1ccc(SCC(=O)Nc2ncc(C)s2)cc1	10.3% (inactive)	–
CN1CCC(=NNC(=O)CN(c2cccc(Cl)c2)S(C)(=O)=O)CC1	10.8% (inactive)	–
COc1ccc(C(=O)Nc2ccc(N3CCC(C)CC3)cc2)cc1Br	10.6% (inactive)	–
CC1=C/C(=N\S(=O)(=O)c2ccccc2)C(C(C)C)=CC1=O	-11.8% (inactive)	–
CC(=O)NCCn1c(SCC(=O)Nc2ccc(C)cc2)nc2ccccc2c1=O	1.03% (inactive)	–
CCn1c(CNC(=O)c2ccc(OC)c(OC)c2)nnc1SCC(=O)Nc1ccccc1	-7.28% (inactive)	–
CCC(=O)Nc1cccc(NC(=O)CSc2nnnn2C2CCCC2)c1	–	12.6 µM (active)
O=C(CN1C(=O)CC(c2ccccc2)S(=O)(=O)c2ccccc21)NC1CCCC1 (centres undefined)	-7.83% (inactive)	–
Cc1ccc(C(NC(=O)N2CCCC2)C(Cl)(Cl)Cl)cc1F (centres undefined)	8.02% (inactive)	–
CC(NC(=O)C(=O)N/N=C/c1ccc(Cl)cc1)c1ccccc1 (centres undefined)	-4.56% (inactive)	–
Oc1ccccc1/C=N/n1c(-c2cccs2)n[nH]c1=S	–	15.8 µM (active)
O=C(O)c1cccc(S(=O)(=O)Nc2ccc(O)cc2Sc2nc3ccccc3s2)c1	–	22.4 µM (active)
Cc1ccnc(NC(=O)c2ccc(Cl)c([N+](=O)[O-])c2)c1	2.29% (inactive)	–
Cc1csc(/N=C/N(C)C)c1C#N	-6.21% (inactive)	–
CN(C)S(=O)(=O)c1ccc(NC(=O)COC(=O)c2n[nH]c3ccccc23)cc1	-4.11% (inactive)	–
CCOc1ccc(/C=C(/NC(=O)c2ccccc2)C(=O)NCCC(=O)O)cc1	3.16% (inactive)	–
Cc1c(C=O)c2ccccc2n1CC(=O)O	2.12% (inactive)	–
CCC1=C(C(=O)OC)C(c2cc(OC)ccc2OC)C(C#N)=C(N)O1 (centres undefined)	–	17.8 µM (active)
Cc1ccc(NC(=O)CC(=O)Nc2ccc(C)cc2)cc1	4.23% (inactive)	–
Cc1sc2nc(CSCC(=O)Nc3c(Cl)cccc3Cl)[nH]c(=O)c2c1C	-7.94% (inactive)	–
O=C(NCCCn1ccnc1)C(=O)c1cn(CC(=O)N2CCCCCC2)c2ccccc12	–	14.1 µM (active)
Nc1ccc(SCCN2C(=O)c3ccccc3C2=O)cc1	1.44% (inactive)	–

Compound	activity, negative = inhibition	Potency
COc1ccc(N2CCN(Cc3nnc(-c4ccccc4)o3)CC2)cc1	2.42% (inactive)	–
CCOc1ccc2c(c1)cc(CN(C(=O)CC)C1CCCCC1)c1nnnn12	–	31.6 µM (active)
CCn1c(C(C)C)n[nH]c1=S	6.31% (inactive)	–
CCCCN(C)C(=O)c1ccc2c(c1)N(CC)C(=O)c1ccccc1S2(=O)=O	8.84% (inactive)	–
CCOc1ccc(NC(=O)C2CCCN(C(=O)Nc3ccccc3)C2)cc1 (centres undefined)	5.91% (inactive)	–
CCOC(=O)c1c(NC(=O)C2(C)Cc3ccccc3C(=O)O2)sc2c1CCCC2 (centres undefined)	23.1% (inactive)	–
CCOc1ccc(N2CC(C(=O)NCCN3C(=O)S/C(=C\c4cccnc4)C3=O)CC2=O)cc1 (centres undefined)	-7.75% (inactive)	–
CN(C(=O)CSc1nnc(-c2c[nH]c3ccccc23)o1)C1CCS(=O)(=O)C1 (centres undefined)	-2.95% (inactive)	–
COC(=O)C1=C(NC(=O)C(C)(C)C)CCS1	6.13% (inactive)	–
COC(OC)c1ccnc(SCc2ccccc2Cl)n1	2.6% (inactive)	–
CC1CCN(C(=O)c2ccc(S(=O)(=O)Cc3cc(F)ccc3F)c([N+](=O)[O-])c2)CC1	–	7.08 µM (active)
CCNC(=O)COC(=O)/C=C/c1c(C)nn(Cc2cccc(OC)c2)c1Cl	-14.4% (inactive)	–
CCOC(=O)c1c(-c2ccccc2)csc1NC(=S)NC(=O)c1ccccc1	-3.67% (inactive)	–
COc1cccc2cc(/C(C)=N/NC(=O)c3ccco3)oc12	-2.36% (inactive)	–
COc1cccc(CNC(=O)CCN2C(=S)NC(C)(C)CC2C)c1 (centres undefined)	-4.03% (inactive)	–
CCn1c(CNC(=O)c2ccco2)nnc1SCC(=O)Nc1cccc(F)c1	4.1% (inactive)	–
CCN1CC(CN(C)Cc2nc(-c3ccc(Cl)cc3)no2)CC1=O (centres undefined)	4.9% (inactive)	–
NC(N)=NCCCc1cn(CC(=O)N2CCNCC2)nn1	0.974% (inactive)	–
CN(C)/C=C/C(=O)c1cnc2sccn2c1=O	6.38% (inactive)	–
O=C(Nc1ccccc1Cl)/C(Cl)=C(\Cl)S(=O)c1ccccc1 (centres undefined)	–	10 µM (active)
O=C(/C=N/O)Nc1ccccc1	10.4% (inactive)	–
Cc1nc2ccc(C(=O)N3CCN(c4ccccc4)CC3)cc2s1	0.77% (inactive)	–
C=C/C1=C/Cc2ccccc2[C@H](C[N+](=O)[O-])C(C(=O)OC)(C(=O)OC)C1	-1.98% (inactive)	–

Compound	activity, negative = inhibition	Potency
Cc1ccc(/C=N/NC(=O)CNC(=O)COc2ccccc2)o1	-8.24% (inactive)	–
CCNS(=O)(=O)c1ccc(NC(=O)Nc2cccc(OC)c2)cc1	-8.67% (inactive)	–
Cc1cc2c(c(=O)n1Cc1ccco1)C(c1ccccc1)C(C#N)=C(N)O2 (centres undefined)	5.32% (inactive)	–
COCCn1c(CN2CCC(Cc3ccccc3)CC2)nc2c1c(=O)n(C)c(=O)n2C	7.1% (inactive)	–
Cc1nc(S(=O)(=O)c2ccc(Br)cc2)nc2c1CCC2	-3.44% (inactive)	–
OCCC1CN(Cc2ccc3nsnc3c2)CCN1C1CCCC1 (centres undefined)	2.91% (inactive)	–
CC(=O)Nc1cccc([N+](=O)[O-])c1	2.07% (inactive)	–
O=C(CSC(=S)N1CCOCC1)c1ccccc1	-11.8% (inactive)	–
COc1ccc(S(=O)(=O)Nc2ccc(S(=O)(=O)N3CCCCC3)cc2)cc1OC	–	0.562 µM (active)
Cc1ccc(Cn2nnc3c(=O)n(CC(=O)N4CCCCC4)cnc32)cc1	3.46% (inactive)	–
O=C(O)COc1ccc(/C=N/O)cc1Br	-1.14% (inactive)	–
COCCCNC(=O)c1ccc(CNS(=O)(=O)c2ccc(NC(C)=O)cc2)cc1	–	4.47 µM (active)
COc1cccc(CC(=O)N2CCc3nc(COc4ccccc4)c4c(c3C2)CO[C@@H](C)C4)c1	6.69% [at 13.5 µM] (inactive)	–
Cc1ccnc(N2C(=O)c3ccccc3C2Nc2ccc3c(c2)OCCO3)c1 (centres undefined)	-5.58% (inactive)	–
Cn1cc(CN2CCC(C(O)CCc3ccccc3)CC2)c(-c2ccccc2F)n1 (centres undefined)	7.67% (inactive)	–
CC(=O)NC1(c2ccc(F)cc2)CCN(C(=O)c2c(F)cccc2F)CC1	3.13% (inactive)	–
CCCCN1C(=O)/C(=C(/C#N)C(N)=O)c2ccccc21	–	7.08 µM (active)
O=C(COc1ccc(/C=N/NS(=O)(=O)c2ccccc2)cc1)NCCc1ccccc1	–	12.6 µM (active)
c1ccc2cc(OCCN3CCCC3)ccc2c1	0.624% (inactive)	–
CCOc1cc(CNn2c(C)nnc2SCC(=O)NC(C)(C)C)ccc1OCC(=O)NC(C)(C)C	8.98% (inactive)	–
CCOC(=O)C1(CCOC)CCN(Cc2ccc(C(=O)OC)cc2)CC1	-5.45% (inactive)	–
O=C1C(c2[nH]c3ccccc3c2O)=Nc2ccccc21	–	15.8 µM (active)
O=C(Nc1cccc(CCc2ccccn2)c1)c1ccc(Cl)cc1	-0.24% (inactive)	–

Compound	activity, negative = inhibition	Potency
Oc1ccccc1C=NC1CCCCC1N=Cc1ccccc1O (centres undefined)	11% (inactive)	–
CC(C)OC(=O)Cn1nc(C(F)(F)F)c2c1CCCC2	-4.53% (inactive)	–
FC(F)(F)c1cc(-c2ccco2)nc(N2CCOCC2)n1	0.194% (inactive)	–
COc1ccc(C(CC(=O)Nc2ccc(C)cc2)NC(=O)C(F)(F)F)cc1 (centres undefined)	7.22% (inactive)	–
C=C(C)CSc1nc(N)c2c3c(sc2n1)CCC3	1.92% (inactive)	–
CC1CC(C)CN(S(=O)(=O)c2ccc(C(=O)NN3CCOCC3)cc2)C1 (centres undefined)	-5.98% (inactive)	–
Cc1ccc(S(=O)(=O)CC(=O)Nc2c(C)n(C)n(-c3ccccc3)c2=O)cc1	-4.24% (inactive)	–
O=C(c1ccc(F)cc1)N1CCCC(c2nc(-c3cccs3)no2)C1 (centres undefined)	-8.32% (inactive)	–
COc1ccc(CN(C)C(=S)Nc2ccc(Cl)cc2Cl)cc1	5.98% (inactive)	–
COc1ccc(N2CCN(C(C)=C3C(=O)c4ccccc4C3=O)CC2)cc1	2.48% (inactive)	–
COc1ccc(OCC(=O)OCC(=O)Nc2ccc(S(=O)(=O)N3CCCCC3)cc2)cc1	–	10 µM (active)
Cc1ccc(C(=O)NC(=S)Nc2ccccc2C)cc1	-1.81% (inactive)	–
CCNC(=S)Nc1ccc(OC(F)(F)F)cc1	4.74% (inactive)	–
CSc1ncccc1C(=O)OCc1ccc(Br)cc1	9.11% (inactive)	–
O=C(COC(=O)c1ccc[nH]c1=O)Nc1ccc2c(c1)OC(F)(F)O2	8.44% (inactive)	–
COc1ccc(C)cc1NC(=O)CCC(=O)Nc1nnc(C(F)(F)F)s1	4.14% (inactive)	–
Cc1cccc(C)c1NC(=O)CSc1ccc([N+](=O)[O-])cn1	5.34% (inactive)	–
COc1ccc(C2CC(c3ccccc3)=NN2C(=O)COC(=O)COc2ccccc2)cc1 (centres undefined)	-9.93% (inactive)	–
O=[N+]([O-])c1ccccc1SNc1ccccn1	–	20 µM (active)
CC1CCC2(CC1)NC(=O)N(Cc1nnc(-c3cccs3)o1)C2=O (centres undefined)	-3.25% (inactive)	–
CN1CCN(C(=O)C2=C[C@H](c3ccc4c(c3)OCO4)C[C@H](OCc3ccc(CO)cc3)O2)CC1	-2.84% (inactive)	–
O=c1c2ccccc2nc(CSc2nnnn2-c2ccccc2)n1-c1ccccc1	-17.7% (inactive)	–
